system: Chordin-like protein 2 (CHRDL2); experiment: compounds binding chordin-like 2 – biochemical, small-molecule microarray, 635 nm fluorescence, primary screen (AID 1126); conditions: fluorescence 635 nm, higher = more signal;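 note: printed compound slides probed with Chrdl2 protein at 4 µg/mL for 1 h at 4 C; score merges 667 nm emission intensity with signal to noise over three replicate slides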

Point of comparison: `COc1ccc(O[C@H]2C=C[C@@H](c3ccccc3)O[C@@H]2CON=C2[C@H]3CCn4c(=O)n(-c5ccccc5)c(=O)n4[C@H]3[C@H](O)[C@@H]3O[C@H]23)cc1`, composite z-score 0.276. Against it:
- CC(C)CCN1CCc2nc(COc3ccccc3)c3c(c2C1)CO[C@@H](C)C3 — lower, 0.119
- O=C(NN=C1C[C@@H](O)[C@@H](O)[C@@H]2[C@@H]3C(=O)N(Cc4ccccc4)C(=O)[C@@H]3CC[C@@H]12)OCc1ccccc1 — higher, 0.476
- CO[C@@H]1COC(=O)[C@@H](C)COC(=O)[C@@H](C)NC(=O)CC=C[C@@H]1C — higher, 1.6
- CO[C@@H]1COC(=O)CC=C[C@@H](C)[C@@H]2C=C[C@H](O)[C@@H](COC(=O)CC=C[C@H]1C)O2 — higher, 1.14
- COC(=O)[C@@H]1CC[C@H](C)[C@@H](c2ccc(C)cc2)N1C(=O)c1ccc(C=NO[C@H](C)c2cn([C@H](CO)Cc3ccccc3)nn2)cc1 — higher, 0.684
- CCC=CCCC(OC(=O)c1ccc(Br)cc1)C1=CCCCC1=O (stereo unspecified) — higher, 1.02
- CO[C@H]1COC(=O)[C@@H](C)COC(=O)[C@H](COCc2ccccc2)NC(=O)CC=C[C@H]1C — higher, 1.22
- CCOC(=O)CCN1C(=O)[C@H]2[C@H]3[C@H](O)[C@H](O)CC(=NOCC(C)C)[C@H]3CC[C@H]2C1=O — higher, 0.433
- C#CCCCON=C1C[C@@H](O)[C@@H](O)[C@@H]2[C@@H]3C(=O)N(CC)C(=O)[C@@H]3CC[C@@H]12 — higher, 0.687
- CON=C1[C@H]2CCn3c(=O)n(-c4ccccc4)c(=O)n3[C@H]2[C@H](O)[C@@H]2O[C@H]12 — higher, 0.501
- CC(C)=CCCC(C)=CCON=C1C[C@@H](O)[C@@H](O)[C@@H]2[C@@H]3C(=O)N(C(C)(C)C)C(=O)[C@@H]3CC[C@@H]12 — lower, 0.129
- CC(C)(C)N1C(=O)[C@H]2[C@H]3[C@H](O)[C@H](O)CC(=O)[C@@H]3CC[C@H]2C1=O — lower, 0.265
- CC(=O)OC[C@H]1O[C@H](CC=NO[C@H](C)c2cn([C@H](CO)Cc3ccccc3)nn2)C=C[C@@H]1OC(C)=O — higher, 0.41
- C=Cc1ccc([C@H]2N[C@H](C(=O)O)CC[C@@H]2C)cc1 — higher, 0.65
- O=C(C=Cc1ccc2c(c1)OCO2)c1ccc(F)cc1 — higher, 1.31
- C[C@@H]1CC[C@H]2C(=O)O[C@@H](Cc3ccccc3)CN2[C@H]1c1ccc(Br)cc1 — lower, 0.227
- C=CC1=C[C@H](O)[C@@H]2O[C@@H]2C12OCCCO2 — lower, 0.202
- CCN1C(=O)[C@H]2[C@H]3[C@H](O)[C@H](O)CC(=NO[C@@H](C)c4cn([C@H](CO)Cc5ccccc5)nn4)[C@@H]3CC[C@H]2C1=O — higher, 0.399
- CCOC(=O)[C@H](Cc1ccccc1)NC(=O)CCC1CC(OC(=O)NCc2ccc3c(c2)OCO3)CC2(CCCC(COC(=O)NCCC(C)C)O2)O1 (stereo partly specified) — higher, 0.309
- O=C1[C@H]2[C@H]3[C@H](O)[C@H](O)CC(=NOC[C@@H](O)COCc4ccco4)[C@H]3CC[C@H]2C(=O)N1C[C@@H]1CCCO1 — higher, 1.38
- CC(C)=NO[C@H](C)c1cn([C@H](CO)Cc2ccccc2)nn1 — lower, -0.0691
- O=C1CCCC=C1C(O)CCCCBr (stereo unspecified) — lower, 0.0069
- COC(=O)CC=C[C@@H](C)[C@@H](C=NOC[C@@H](O)[C@H]1O[C@@H]2OC(C)(C)O[C@@H]2[C@H]1O)NS(=O)(=O)c1ccc(C)cc1 — higher, 0.42
- CCOC(=O)[C@H](Cc1ccccc1)NC(=O)CCC1CC(OC(=O)NCCc2ccc(F)cc2)CC2(CCCC(COC(=O)NCc3ccccc3)O2)O1 (stereo partly specified) — higher, 0.468
- COC(=O)CC=C[C@@H](C)[C@@H](C=NOC(C)CN1CCCc2nc(C)c(C)cc21)OC (stereo partly specified) — higher, 0.377
- O=C1CCCC=C1C(O)CCOC(c1ccccc1)(c1ccccc1)c1ccccc1 (stereo unspecified) — lower, -0.0466
- C[C@@H]1C=CCC(=O)OC[C@H]2O[C@@H](C=C[C@@H]2O)[C@H](C)C=CCC(=O)OC1 — higher, 1.6
- CO[C@@H]1C=CCC(=O)N[C@@H](C)C(=O)OC[C@@H](OC)[C@H](C)CCCC(=O)OC[C@H]1C — higher, 1.53
- Cc1ccc(S(=O)(=O)OC[C@H]2CN3[C@H](c4ccc(Br)cc4)[C@@H](C)CC[C@H]3C(=O)O2)cc1 — lower, 0.0388
- CC(C)=CCCC(C)=CCON=C1C[C@@H](O)[C@@H](O)[C@@H]2[C@@H]3C(=O)N(C4CCCCC4)C(=O)[C@@H]3CC[C@@H]12 — higher, 1.01
- O=C1C=C[C@@H](O)[C@@H]2[C@@H]3C(=O)N(C[C@@H]4CCCO4)C(=O)[C@@H]3CC[C@@H]12 — higher, 0.458
- CCOC(=O)[C@H](CC(C)C)NC(=O)CCC1CC(OC(=O)NCc2cccc3ccccc23)CC2(CCCC(COC(=O)NCCCN3CCCC3=O)O2)O1 (stereo partly specified) — lower, 0.256
- Cc1ccc(S(=O)(=O)N[C@H]2COC(=O)CC=C[C@@H](C)COC(=O)CC=C[C@@H]2C)cc1 — higher, 1.23
- Cn1c(=O)n2n(c1=O)[C@H]1[C@H](O)[C@@H]3O[C@@H]3C(=O)[C@H]1CC2 — higher, 0.387
- O=C1C[C@@H](O)[C@@H](O)[C@@H]2[C@@H]3C(=O)N(C[C@@H]4CCCO4)C(=O)[C@@H]3CC[C@@H]12 — higher, 0.348

From PubChem BioAssay
